Laboratory results: PubChem BioAssay (Tox21)
Records with an inconclusive call do not appear. The source made the active and inactive calls. Calls follow the shape of the dose curve; as a rule, active = well fitted activation curve with a large enough effect in the repeat runs; inconclusive = weak or mixed curves; inactive = flat fitted curve, though single readings scatter.

Assay: A CellTox Green Cytotoxicity Assay to monitor cytotoxicity in HEK293 cells - 8 hour (AID 1224884); also: nearly all actives have a fitted effect of over 35% in size
Settings: CellTox Green fluorescence; series mostly up to 76.8 µM; cytotoxicity increase: at the top concentration
Description: National Center for Advancing Translational Sciences [NCATS]
NIH Chemical Genomics Center [NCGC]
U.S. Environmental Protection Agency [EPA]
National Institutes of Environmental Health Sciences [NIEHS]
National Toxicology Program [NTP]
Cell-based models are critical for drug discovery. Determining the natural cytotoxic effects resulting from test compounds is an essential research activity. A CellTox Green Cytotoxicity Assay to monitor cytotoxicity in real time of continues cell culture during 40 hours of the compound treatment was used to screen Tox21 10K library compounds in Hek293 cells. CellTox Green Cytotoxicity Assay is a nonlytic, homogeneous, biofluorescent method to measure cytotoxicity in cell culture after experimental manipulation. The assay system uses a proprietary asymmetric cyanine dye that is excluded from viable cells but preferentially stains the dead cell's DNA. […] Viable cells produce no appreciable increases in fluorescence. Therefore, the fluorescence signal produced by the binding interaction with dead cell DNA is proportional to cytotoxicity.
The mixture of Hek293 cell suspension and reagents were dispensed at 600cells/6 ul/well in 1536-well tissue culture treated black solid bottom plates using a Multidrop dispenser. After the assay plates were incubated at a 37 C/5% CO2 incubator for 5 hours, 23 nL of compounds dissolved in DMSO, positive and negative controls was transferred to the assay plate by a pintool work station. The plates were incubated at 37 C for 40 hours. The fluorescence intensity were measured at 0h, 8h, 16h, 24h, 32h and 40h time points using ViewLux plate reader during compound treatment.
% is scaled to controls: 0 for no effect and ±100 for the full control effect; potency is read from the fitted curve at half-maximal effect.

Structure (SMILES)	cytotoxicity increase	Potency
N#C/C=C/c1ccccc1	4.11% (inactive)	–
CCOc1cc(C(C)(C)C)ccc1C1COC(c2c(F)cccc2F)=N1 (stereo not given)	24.8% [at 35.3 µM] (inactive)	–
N#CNC#N	2.13% (inactive)	–
Nc1ccc(Sc2ccc(N)cc2)cc1	-8.47% (inactive)	–
Cc1cc(C)cc(OP(=O)(Oc2cc(C)cc(C)c2)Oc2cc(C)cc(C)c2)c1	-0.737% (inactive)	–
c1ccc2c(c1)OCC(C1=NCCN1)O2 (stereo not given)	8.06% [at 35.3 µM] (inactive)	–
CN(C)C(=S)[S-].CN(C)C(=S)[S-].[Cu+2]	-12.4% [at 15.8 µM] (inactive)	–
C=COCCCl	0.837% (inactive)	–
COc1cc(C=O)cc2c1[C@H](COC(N)=O)[C@]1(OC(C)=O)ON2C[C@H]2[C@@H]1N2C(C)=O	-0.0048% (inactive)	–
Clc1ccc(COC(Cn2ccnc2)c2ccc(Cl)cc2Cl)cc1 (stereo not given)	-1.37% [at 35.3 µM] (inactive)	–
COP(=S)(OC)Oc1cc(Cl)c(Br)cc1Cl	7.91% (inactive)	–
Oc1c(Br)c(Br)c(Br)c(Br)c1Br	-2.65% (inactive)	–
CC(C)CC(C)Nc1ccc(Nc2ccccc2)cc1 (stereo not given)	0.0906% (inactive)	–
CCS(=O)(=O)c1cccnc1S(=O)(=O)NC(=O)Nc1nc(OC)cc(OC)n1	-12.4% (inactive)	–
NNC(=O)c1ccccc1	-1.09% (inactive)	–
CC(C)C(=O)Cl	16.4% (inactive)	–
Cc1cc(SCc2sc(-c3ccc(C(F)(F)F)c(F)c3)nc2C)ccc1OCC(=O)O	0.0093% (inactive)	–
COc1ccc(OC)c(C=O)c1	-21.5% (inactive)	–
OC(Cc1ccccc1Cl)(Cn1cncn1)C1(Cl)CC1 (stereo not given)	-1.24% (inactive)	–
c1ccc2c(c1)[nH]c1cnccc12	3.47% (inactive)	–

Structure (SMILES)	cytotoxicity increase	Potency
c1ccc(OCC2CO2)cc1 (stereo not given)	-11.7% (inactive)	–
Clc1ccc(Oc2ccccc2)cc1	-3.39% (inactive)	–
CC(c1ccc(O)cc1)c1ccc(O)cc1	9.91% (inactive)	–
O=C(CCl)Nc1ccccc1	0.934% (inactive)	–
COc1ccc(OC)c(CC(C)N)c1 (stereo not given)	0.282% (inactive)	–
[Hg+2].[I-].[I-]	–	49 µM (active)
O=C1C=CC(=O)c2ccccc21	7.04% (inactive)	–
Clc1ccc(-c2ccccc2)cc1	8.48% (inactive)	–
CC(C)OC(=S)S	-0.859% (inactive)	–
C=CCOC(N)=O	10.8% (inactive)	–
Cc1cccc(OP(=O)(Oc2cccc(C)c2)Oc2cccc(C)c2)c1	-0.309% (inactive)	–
Cc1cc(C(C)(C)c2cc(C)c(O)c(C)c2)cc(C)c1O	-6.32% (inactive)	–
O=[N+]([O-])c1c2ccccc2cc2ccccc12	-2.83% (inactive)	–
Fc1ccc(Oc2ccnc3cc(Cl)cc(Cl)c23)cc1	2.05% (inactive)	–
CCc1cc(C)cc(CC)c1-c1c(OC(=O)C(C)(C)C)n2n(c1=O)CCOCC2	12.4% (inactive)	–
CC1(C)[C@H](C(=O)O[C@H](C#N)c2cccc(Oc3ccccc3)c2)[C@@H]1/C=C(\Cl)C(F)(F)F	-24.3% (inactive)	–
FC(Cl)(Cl)Cl	-4.07% (inactive)	–
ClCCN1CCOCC1	-12.1% (inactive)	–
[Cl][Sn]([c]1ccccc1)([c]1ccccc1)[c]1ccccc1	–	2.33 µM (active)
N#Cc1ccccc1Cl	2% (inactive)	–
